According to PubChem BioAssay (NCATS):
Records with an inconclusive call do not appear. A call without a number means that no potency is given here. Calls of active or inactive are those of the source. Calls follow the shape of the dose curve; as a rule, active = well fitted curve in the direction sought with a large enough effect; inconclusive = small, poorly fitted or top-dose-only effect, or another doubt; inactive = no such curve, though single readings can be large; an effect the other way counts as inactive or inconclusive.

What was measured:
[1] = S16 Schwann cell viability assay (CellTiter-Glo assay) (AID 624031); also: nearly all actives have a fitted effect of over 70% in size
How it was run: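 Rat S16 Schwann cells without reporter constructs received compound or DMSO for 24 h at 37 °C under 5% CO2. Cellular ATP was then quantified by CellTiter-Glo luminescence, with vehicle wells defined as 0% activity and cell-free wells as reference.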

[2] = S16 Schwann cell PMP22 intronic element firefly luciferase assay (AID 624032); also: nearly all actives have a fitted effect of over 30% in size
How it was run: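 Luciferase reporter of PMP22 intronic-element expression in stably transfected S16 rat Schwann cells, read by ONE-Glo luminescence after 24 h compound exposure at 37 C. Activity scaled between DMSO (0%) and positive-control PTC124; concentration-effect curves quality-classified.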
Potency is read from the fitted curve at half-maximal effect.

SMILES | Potency [1] | Potency [2]
CCOC(=O)C(C#N)=C(c1ccccc1)c1ccccc1 | inactive | 
CCN(CC)CCNC(=O)c1cc(Br)c(N)cc1OC | inactive | 
Cc1cc(NS(=O)(=O)c2ccc(N)cc2)nc(C)n1 | inactive | inactive
CN1CCN(c2c(F)cc3c(=O)c(C(=O)O)cn4c3c2SCC4)CC1 | inactive | inactive
COc1cc(C(=S)N2CCOCC2)ccc1O | inactive | 
CC(=O)O[C@]1(C(C)=O)CC[C@H]2[C@@H]3C=C(Cl)C4=CC(=O)CC[C@]4(C)[C@H]3CC[C@@]21C | inactive | 
CC(=O)Nc1ccc(OCC(O)CNC(C)C)cc1 (centres undefined) | inactive | inactive
COc1cc(O)c(C(=O)c2ccccc2)cc1S(=O)(=O)O | inactive | 
CC(C)CCCC(C)N (centres undefined) | inactive | inactive
CN(C)CCC[C@@]1(c2ccc(F)cc2)OCc2cc(C#N)ccc21 | inactive | inactive
CCCCNC(=O)NS(=O)(=O)c1ccc(N)cc1 | inactive | inactive
O=C(Nc1cccc(C2=NCCN2)c1)Nc1cccc(C2=NCCN2)c1 | inactive | inactive
O=C1C(=O)c2ccccc2C(O)=C1C1CCC(c2ccc(Cl)cc2)CC1 (centres undefined) | inactive | 
Cc1cccc(C)c1NC(=O)CN1CCCCCC1 | inactive | inactive
CC(=O)Nc1ccc(CC(=O)O)cc1 | inactive | inactive
CCc1oc2ccccc2c1C(=O)c1cc(Br)c(O)c(Br)c1 | inactive | inactive
CC(=O)N[C@@H](CCC(=O)O)C(=O)O | inactive | inactive
N#CCC(=O)NN | inactive | inactive
O=C(O)Cc1csc(-c2ccc(Cl)cc2)n1 | inactive | 
O=C(O)CCNC(=O)c1ccccc1 | inactive | inactive
Cc1ncc(CO)c(C=O)c1O | inactive | inactive
CN1CCN(c2cc3c(cc2F)c(=O)c(C(=O)O)cn3-c2ccc(F)cc2)CC1 | inactive | inactive
COc1cc(NS(=O)(=O)c2ccc(N)cc2)ncn1 | inactive | inactive
CN(C)CCOC(c1ccc(Cl)cc1)c1ccccn1 (centres undefined) | inactive | inactive
Cn1c(=O)c2[nH]c(Br)nc2n(C)c1=O | inactive | 

SMILES | Potency [1] | Potency [2]
CC(=O)NC(=O)c1ccccc1O | inactive | inactive
O=C(Nc1ccc([N+](=O)[O-])cc1)Nc1ccc([N+](=O)[O-])cc1 | inactive | 
CCOc1cc(OCC)c(C(=O)CCC(=O)O)cc1OCC | inactive | 
CCCCCCCCNC(C)C(O)c1ccc(SC(C)C)cc1 (centres undefined) | 14.4 µM (active) | 22.8 µM (active)
CN(C)CCN1C(=O)c2ccccc2N(C)c2ccccc21 | inactive | inactive
COP(=O)(OC)OC(c1ccc(Cl)cc1)P(=O)(OC)OC (centres undefined) | inactive | inactive
CC(=O)OCC(=O)[C@H]1CC[C@H]2[C@@H]3CCC4=CC(=O)CC[C@]4(C)[C@H]3CC[C@]12C | inactive | inactive
Cc1cccc(C)c1NC(=O)CN1CCCC1 | inactive | 
CCN(CC)CCOC(=O)C1(c2ccccc2)CCCC1 | inactive | inactive
CCN(CC)CCOc1ccc2c(c1)C(=O)c1cc(OCCN(CC)CC)ccc1-2 | inactive | 8.09 µM (active)
O=C1C(O)=C(O)C(=O)C(O)=C1O | inactive | inactive
Cc1cccc(C)c1NC(=O)c1ccccc1C(=O)O | inactive | inactive
CC(=O)Nc1ccc(S(=O)(=O)Nc2ccc([N+](=O)[O-])cc2)cc1 | inactive | inactive
Cc1c[nH]c2ccccc12 | inactive | inactive
O=C(NC1CCN(CCc2c[nH]c3ccccc23)CC1)c1ccccc1 | inactive | inactive
NC1CCN(c2nc3c(cc2F)c(=O)c(C(=O)O)cn3-c2ccc(F)cc2F)C1 (centres undefined) | inactive | inactive
CC(C)[N+](C)(C)CC(O)COc1cccc2ccccc12 (centres undefined) | inactive | inactive
CCc1ccc(C(=O)C(C)CN2CCCCC2)cc1 (centres undefined) | inactive | inactive
CC(=O)Nc1ccc(OC(=O)c2ccccc2OC(C)=O)cc1 | inactive | 32.2 µM (active)
CC1CCc2c(N3CCC(O)CC3)c(F)cc3c(=O)c(C(=O)O)cn1c23 (centres undefined) | inactive | inactive
CCOC(=O)c1ccc(N)cc1 | inactive | inactive
CCOCCn1c(N2CCCN(C)CC2)nc2ccccc21 | inactive | inactive
COC(=O)C(c1ccccc1Cl)N1CCc2sccc2C1 (centres undefined) | inactive | inactive
COc1ccc(CCN(C)CCCN2CCc3cc(OC)c(OC)cc3CC2=O)cc1OC | inactive | inactive
c1ccc(-c2nc[nH]c2-c2ccccc2)cc1 | inactive | inactive
